Measurements from PubChem BioAssay.
Calls of active or inactive are those of the source. Unless noted, no rule for the calls is given here.

Key:
[1] = test system: Wnt5a (protein binding on small-molecule microarray); test: small molecules binding Wnt5a protein – biophysical, small-molecule microarray, 635/667 nm fluorescence, primary screen (AID 1142); conditions: 635 nm fluorescence, higher = more signal;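 also: fluorescence read at 667 nm with signal to noise per printed feature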
[2] = ATP-based viability of Huh7 replicon cells – cell-based, CellTiter-Glo luminescence, basal, 48 h, cytotoxicity control for HCV replication inhibitor project, primary screen (AID 1143); conditions: higher = more signal, called active from +8 up or from −8 down;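 also: Huh7 hepatoma cells carrying a hepatitis C replication reporter with no stimulus; test concentration not given here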
[3] = Pseudomonas biofilm growth suppression – PAO1 strain, BacTiter-Glo luminescence, LB-PBS, primary screen (AID 1144); conditions: P. aeruginosa PAO1 biofilm, 12 h, higher = more signal
[4] = basal CRE-LacZ reporter activity in PC12 – cell-based, unstimulated, primary screen (AID 1145); conditions: no forskolin, luminescence, 4.5 h, higher = more signal, called active from +8 up or from −8 down
[5] = forskolin-driven CRE-LacZ activity in PC12 – cell-based, CRE-LacZ reporter, forskolin-stimulated, primary screen (AID 1146); conditions: luminescence, 4.5 h, higher = more signal, called active from +8 up or from −8 down;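 also: PC12 cells with 6xCRE LacZ reporter stimulated by forskolin 10 µM; beta-galactosidase reporter signal reflecting CREB driven transcription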
[6] = molecular target: Streptavidin (Streptomyces avidinii) (UniProt P22629); test: compounds binding control protein streptavidin – biophysical, small-molecule microarray, 635/667 nm fluorescence, artefact control for SMM compound annotation, primary screen (AID 1147); conditions: higher = more signal;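 also: signal reflects streptavidin binding to arrayed compounds as a control protein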
Sequence of Streptavidin (Streptomyces avidinii) (P22629 whole entry, looked up): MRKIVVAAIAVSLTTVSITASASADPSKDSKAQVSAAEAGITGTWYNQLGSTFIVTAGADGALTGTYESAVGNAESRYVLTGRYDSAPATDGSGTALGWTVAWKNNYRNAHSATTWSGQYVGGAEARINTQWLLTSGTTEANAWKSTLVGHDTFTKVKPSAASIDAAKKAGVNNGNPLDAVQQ

[7] = probe aInhba binding on compound microarray – biochemical, small-molecule microarray, 635/667 nm fluorescence, primary screen (AID 1148); conditions: higher = more signal;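 also: score merges 667nm spot fluorescence with signal-to-noise for antibody binding to printed compounds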
Torsin-1A (Homo sapiens) [8] = molecular target: Torsin-1A (Homo sapiens) (UniProt O14656); test: TOR1A wild-type binding on microarray – cell lysate, small-molecule microarray, lysate, 635/667 nm, primary screen (AID 1149); conditions: COS7 hTOR1A-WT lysate, 635 nm fluorescence, higher = more signal
Sequence of Torsin-1A (Homo sapiens) (O14656 whole entry, looked up): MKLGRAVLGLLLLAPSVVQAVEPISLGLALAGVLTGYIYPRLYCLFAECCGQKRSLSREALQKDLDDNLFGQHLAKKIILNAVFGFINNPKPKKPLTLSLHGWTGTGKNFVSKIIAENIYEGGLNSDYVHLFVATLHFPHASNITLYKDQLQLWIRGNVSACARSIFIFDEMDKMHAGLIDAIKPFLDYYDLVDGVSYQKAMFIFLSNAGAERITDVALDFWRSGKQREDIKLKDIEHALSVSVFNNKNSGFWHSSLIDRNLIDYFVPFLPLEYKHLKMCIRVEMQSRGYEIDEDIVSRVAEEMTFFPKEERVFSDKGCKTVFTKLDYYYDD

Torsin-1A (Homo sapiens) [9] = molecular target: Torsin-1A (Homo sapiens) (UniProt O14656); test: torsin A mutant lysate binding on microarrays – cell lysate, small-molecule microarray, COS7 lysate, 635/667 nm fluorescence, primary screen (AID 1150); conditions: COS7 hTOR1A mutant lysate, 635 nm fluorescence, higher = more signal;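 also: score pools 667 nm emission and signal to noise measuring lysate protein binding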
[10] = test system: Sonic hedgehog protein (Shh); test: Sonic hedgehog microarray binding compounds – biochemical, small-molecule microarray, 635/667 nm fluorescence, primary screen (AID 1151); conditions: 635 nm fluorescence, higher = more signal;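 also: Shh protein binding to compounds spotted on small-molecule microarray slides; score combines spot fluorescence intensity with signal-to-noise across triplicate slides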

| SMILES | composite z-score [1] | z-score [2] | z-score [3] | z-score [4] | z-score [5] | composite z-score [6] | composite z-score [7] | composite z-score (Torsin-1A (Homo sapiens) [8]) | composite z-score (Torsin-1A (Homo sapiens) [9]) | composite z-score [10] |
| --- | --- | --- | --- | --- | --- | --- | --- | --- | --- | --- |
| O=c1oc(-c2ccccc2)nc2cc(Br)ccc12 | 0.147 | -0.746 (inactive) | 0.786 (inactive) | 0.416 (inactive) | 0.827 (inactive) | 0.0708 | -0.176 | 0.641 | 0.508 | 0.44 |
| COCCOC(=O)N1C(=O)[C@@]2(c3ccccc31)[C@H](C(=O)Nc1nc3ccccc3s1)[C@H]1C(=O)O[C@H](c3ccccc3)[C@H](c3ccccc3)N1[C@@H]2c1ccc(OCCO)cc1 | 0.931 | -2.34 (inactive) | -0.706 (inactive) | -0.878 (inactive) | -0.523 (inactive) | 0.82 | 0.038 | 0.488 | 1.25 | 1.12 |
| Cc1cc(C)cc(N2C(=O)CS(=O)(=O)C2c2cccc([N+](=O)[O-])c2)c1 (stereo not given) | 0.223 | -2.18 (inactive) | -0.527 (inactive) | -0.0243 (inactive) | -0.494 (inactive) | 1.26 | 0.952 | 0.513 | 0.897 | 0.659 |
| COCC(=C=CC[C@@H](O)c1ccc(CO)o1)CCO | 0.0507 | -3.6 (inactive) | -1.23 (inactive) | 0.014 (inactive) | -0.845 (inactive) | -0.618 | -0.024 | -0.117 | -0.114 | 2.2 |
| C=CC[C@@H](OC(=O)Nc1ccc(OC)cc1)c1ccc(O)c2ccccc12 | 0.42 | -4.89 (inactive) | -1.39 (inactive) | 1.01 (inactive) | 4.3 (inactive) | 0.737 | 0.241 | 1.31 | 0.625 | 2.03 |
| CCN(CC)c1ccc(N2CC=CC34O[C@@H]5/C=C\CCCOC(=O)C5[C@H]3C(=O)N(C(CO)C(C)C)[C@@H]4C2=O)cc1 (stereo not given in full) | -0.297 | -0.245 (inactive) | 2.75 (inactive) | -0.0939 (inactive) | 0.119 (inactive) | -0.819 | -0.128 | 0.006 | -1.2 | 0.0008 |
